Screening data (PubChem BioAssay)
POLH inh: inhibitors of human DNA polymerase eta | Q9Y253 | recombinant Pol eta, fluorescent DNA replication assay | Potency, µM (doses to about 114 µM), inactives show top-dose activity change, negative = inhibition, usual class: inhibitors | 390,000 tested, 1.2% active; note: potency is the fitted concentration of half-maximal effect; % is set by controls: 0 for no effect and ±100 for the full control effect
Target sequence (Q9Y253 whole entry, looked up): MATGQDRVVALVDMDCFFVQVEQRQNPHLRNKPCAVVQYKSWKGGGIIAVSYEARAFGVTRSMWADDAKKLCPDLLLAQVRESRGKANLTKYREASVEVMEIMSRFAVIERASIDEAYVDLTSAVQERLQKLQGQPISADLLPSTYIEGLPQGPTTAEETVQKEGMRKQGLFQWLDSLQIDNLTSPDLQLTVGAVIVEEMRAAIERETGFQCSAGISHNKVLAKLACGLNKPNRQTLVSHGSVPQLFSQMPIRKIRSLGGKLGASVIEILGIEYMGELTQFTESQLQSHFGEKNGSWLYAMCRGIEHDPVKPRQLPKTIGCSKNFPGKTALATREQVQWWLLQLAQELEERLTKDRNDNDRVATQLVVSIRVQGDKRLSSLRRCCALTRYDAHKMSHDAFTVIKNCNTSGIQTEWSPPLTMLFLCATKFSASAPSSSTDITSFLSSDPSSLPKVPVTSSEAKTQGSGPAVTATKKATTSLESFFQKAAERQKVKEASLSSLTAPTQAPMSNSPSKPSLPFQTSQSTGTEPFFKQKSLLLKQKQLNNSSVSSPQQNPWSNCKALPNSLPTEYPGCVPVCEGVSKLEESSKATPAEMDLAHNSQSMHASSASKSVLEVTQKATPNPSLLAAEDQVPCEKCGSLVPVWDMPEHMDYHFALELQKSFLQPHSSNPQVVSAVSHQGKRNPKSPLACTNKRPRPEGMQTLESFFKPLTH
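Pol eta (10 nM) was preincubated with compounds for 15 min at room temperature, after which fluorescent replication substrate (50 nM final) was added to start the reaction. Fluorescence was read kinetically at 0 and 10 min.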
12-LOX inh: blocks human arachidonate 12S-lipoxygenase | purified 12hLO, xylenol orange hydroperoxide absorbance | 580,000 tested, 1.1% active | P18054 | Potency, µM (series often up to 108 µM), for the others: top-dose activity change, negative = inhibition, hits mostly inhibitors; note: potency is the fitted concentration of half-maximal effect; % is set by controls: 0 for no effect and ±100 for the full control effect
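Hydroperoxide product was detected by ferrous iron/xylenol orange as the 573 to 405 nm absorbance ratio. Arachidonic acid at 40 uM (final) was turned over for 30 min at room temperature by 150 nM human 12hLO, pH 7.0 Hepes buffer, after 15 min compound preincubation.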
POLI inh: DNA polymerase iota (human) inhibition; AID 588590; 390,000 tested, 1% active; Pol iota fluorescent replication assay, 10 min; Q9UNA4; Potency, µM (highest dose often 115 µM), without a hit: at the highest dose activity, negative = inhibition, actives largely listed as inhibitors; note: potency is the fitted concentration of half-maximal effect
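Pol iota at 10 nM preincubated 15 min with compounds at room temperature; reaction started with fluorescent substrate, 50 nM final. Fluorescence read kinetically at 0 and 10 min; buffer-only wells as negative control.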
PI5P4Ka inh: inhibitors of human PI5P4K alpha; PI5P4Kalpha enzyme, ADP-Glo luminescence, 60 min; hits give low values; 330,000 tested, 1.2% active; AID 652105; max response, %; P48426; active = max response of -50% or lower; inconclusive = between -30% and -50%; inactive = -30% or higher; note: value at the top dose of about 77 µM; % is set by controls: 0 for no effect and ±100 for the full control effect
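PI5P4Kalpha ADP-Glo assay; 5 microM ATP final; 60 min RT reaction; HEPES pH 7.4/EGTA/CHAPS, 5% DMSO; controls lacking substrate or enzyme; luminescent end-point.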
Pol beta inh: blocks human DNA polymerase beta activity; P06746; Pol beta primer extension/strand displacement, fluorescence kinetic; Potency, µM (series often up to 114 µM), inactives show at the top dose activity change, negative = inhibition, usual class: inhibitors; 340,000 tested, 1.3% active; note: potency is the fitted concentration of half-maximal effect; % is set by controls: 0 for no effect and ±100 for the full control effect
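Reaction started by 50 nM substrate onto compound-treated Pol beta (10 nM, 15 min preincubation, room temperature); plates read at 0 min and 10 min. Normalized concentration-effect data fitted by four-parameter Hill equation.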
Pol kappa inh: inhibitors of human DNA polymerase kappa; purified Pol kappa, fluorescent DNA synthesis assay, 10 min; Potency, µM (doses to about 107 µM), without a hit: top-dose activity, negative = inhibition, actives largely listed as inhibitors; 400,000 tested, 0.53% active; note: potency is the fitted concentration of half-maximal effect; % is set by controls: 0 for no effect and ±100 for the full control effect
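Here, compound and 10 nM enzyme are combined for 15 min at room temperature; adding 50 nM substrate (final) starts DNA synthesis, tracked by fluorescence at 0 and 10 min against buffer-only wells.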
* hit, by the source's call; ? = inconclusive; · = no result given; [ ] = another dose, or the depositor's remark. In the library only some 2.9% were active in any assay of this set; here they are far more common. Unless noted, calls come from the whole dose curve; as a rule, active = well fitted inhibition curve with a large enough effect; inconclusive = small, poorly fitted or top-dose-only effect, or another doubt; inactive = no such curve, though single readings can be large or run the other way.

SMILES	POLH inh	12-LOX inh	POLI inh	PI5P4Ka inh	Pol beta inh	Pol kappa inh
Cc1ccc(S(=O)(=O)Oc2ccccc2C=C2C(=O)N(C)C(=O)N(C)C2=O)cc1	2%	45µM*	-18%	?	-13%	-11%
CCOC(=O)C1(c2ccccc2)CCN(CCC(=O)Nc2ccc(OC)cc2)CC1	-6%	-8%	·	1	·	·
O=C(O)[C@@H]1CCN1	-2%[57.1 µM]	25µM*	-4%[58.9 µM]	·	6%[57.1 µM]	0%[60.1 µM]
O=C(C1CCCN(Cc2ccc(Cl)cc2)C1)N1CCCCC1 (stereo not drawn)	-22%	0.63µM*	41%	1	4%	-12%
Cc1nonc1CC(=O)N1C[C@H](O)[C@@H](N2CCC(O)CC2)C1	·	13µM*	·	·	·	·
CC(=O)CC(c1ccccc1)c1c(O)c2ccccc2oc1=O (stereo not drawn)	4%	1%	?	0	1%	-7%
CC(C)N1C(=O)CC2(CC[N+](C)(CCOC(=O)C(O)(c3ccccc3)c3ccccc3)CC2)C1=O (stereo not drawn)	-11%	35µM*	3%	-6	16%	0%
O=C1NC(=O)C(=Cc2ccc(OCCOc3ccc([N+](=O)[O-])cc3)cc2)C(=O)N1	79µM*	?	?	-63*	?	-34%
CC[C@@]1(O)C(=O)OCc2c1cc1n(c2=O)Cc2cc3c(N)cccc3nc2-1	22µM*	-2%	?	-19	50µM*	79µM*
Cn1nc(C2CCCCC2)cc1[C@H]1CN2CC[C@H]1C[C@@H]2CNS(=O)(=O)c1ccccc1	·	58%	·	·	·	·
CSc1cccc(NC(=O)NC[C@H]2C[C@@H]3CCN2C[C@@H]3CN(C)Cc2ccccc2)c1	·	17%	·	·	·	·
CC/C(CC(c1ccccc1)c1c(O)c2ccccc2oc1=O)=N\NC(N)=S (stereo not drawn)	28µM*	-12%	?	6	?	?
CCOC(=O)c1c(NS(=O)(=O)c2ccccc2)n(CCCOC)c2nc3ccccc3nc12	?	?	1.1µM*	1	1%	-22%
CCCCNC(=O)c1c(N)n(CCCOC)c2nc3ccccc3nc12	-7%	?	2.5µM*	·	18%	-18%
Cc1ccc(/C=C2\C(=O)NC(=O)N(CCc3ccc(F)cc3)C2=O)o1	-14%	?	?	-53*	-11%	-31%
CN(C)c1ccc(CCN2CCOCC2)cc1	-3%	2%	-11%	2	·	3%
CCOC(=O)C1=Nc2ccccc2/C1=C\c1c(O)n(C)c(=O)n(C)c1=O	2%	?	?	-64*	8%	0%
CC(=O)O[C@H]1C[C@H](O[C@H]2[C@@H](O)C[C@H](O[C@@H]3[C@@H](O)C[C@H](O[C@H]4CC[C@@]5(C)[C@H](CC[C@@H]6[C@H]5C[C@@H](O)[C@]5(C)[C@@H](C7=CC(=O)OC7)CC[C@]65O)C4)O[C@@H]3C)O[C@@H]2C)O[C@H](C)[C@H]1O[C@@H]1O[C@H](CO)[C@@H](O)[C@H](O)[C@@H]1O	·	13%	·	·	·	·
O=[N+]([O-])c1ccc(N2CCCC2)c(F)c1Br	-14%	-5%	?	0	42%	-4%
COc1ccc(CCNCc2ccc(Br)cc2)cc1	·	22µM*	·	·	·	·
c1ccc(CCNCc2ccco2)cc1	·	-15%	·	·	·	·
O=c1[nH]c(=O)n(Cc2ccco2)c(O)c1C=NCc1cccs1	?	-19%	-24%[58.9 µM]	·	-1%	?
COc1ccc(-c2cc([C@H]3CN4CC[C@H]3C[C@@H]4CNS(=O)(=O)c3ccc(C)cc3)n(C)n2)cc1OC	·	27%	·	·	·	·
CCCCCCCCn1sccc1=O	0%	45µM*	?	-77*	·	14%
CCOC(=O)[C@]12Cc3ccc(C)cc3[C@H]1N(C1CCCCC1)C(=O)c1ccccc12	·	?	·	-7	·	·
SMILES	POLH inh	12-LOX inh	POLI inh	PI5P4Ka inh	Pol beta inh	Pol kappa inh
O=c1cc(C2CCNCC2)[nH][nH]1	14%	-5%	0.89µM*	-4	3%	0%
CCn1c(C)cc(/C=C2\C(=O)NC(=O)N(c3ccccc3C)C2=O)c1C	5%	-15%	0%	-1	2%	-6%[60.1 µM]
COc1ccc(OC)c(N2C(=O)NC(=O)C(CCc3ccncc3)(CCc3ccncc3)C2=O)c1	-4%	-14%	-20%	·	-1%	6%[60.1 µM]
COc1cccc([C@@H]2CCN(Cc3cc4ccccc4n(C)c3=O)C[C@H]2O)c1	·	-8%	·	·	·	·
CC12CN3CC(C)(CN(C1)C3c1ccccn1)C2=O (stereo not drawn)	·	24%	·	·	·	·
Cc1cc(=O)oc2cc(OCC(=O)N3CCN(CCO)CC3)c(Cl)cc12	·	-19%	·	·	·	·
